The results in this text go back to PubChem BioAssay.

Records with an inconclusive call do not appear. Calls of active or inactive are those of the source.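 The calls were made as follows, unless noted: active = inhibition above 50%, about 3 SD of the validation set; inactive = the rest.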

A short description of assay [1]: yeast TOR pathway RPL19A-GFP modulators, primary screen, cell-based, S. cerevisiae, multiplex flow cytometry (AID 1862; in the data active = percent of DMSO control GFP below about 86%;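 also: lower values mimic rapamycin by blocking the RPL19A rise seen in DMSO cells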). The note with it: S. cerevisiae RPL19A-GFP strain, flow cytometry fluorescence, 3 h; at 10 µM; stronger effect = lower value. (Flow cytometry measures light scatter and fluorescence of single cells or particles in a stream.)
Assay [2] is described as follows: modulators of MEP2-GFP levels in yeast, primary screen, S. cerevisiae, multiplex flow cytometry (AID 1867;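 active = GFP response, as percent of the DMSO control, above the screen-wide mean plus 3 SD, about 139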;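 also: median GFP channel fluorescence of barcode-gated MEP2-GFP cells measured by flow cytometry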). Particulars: S. cerevisiae MEP2-GFP strain, 3 h, at 10 µM, stronger effect = higher value, 100% means same as DMSO wells.
A short description of assay [3]: modulators of CIT2-GFP expression in yeast, primary screen, S. cerevisiae, GFP fusion, multiplex flow cytometry (AID 1870;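 active = percent response above a set limit, the screen-wide mean plus 3 SD, cut at about 130% in these data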;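 also: barcoded CIT2-GFP strain pooled with four other GFP strains with rapamycin as positive control; median GFP fluorescence per well over plate mean of DMSO wells so 100% = DMSO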). The note with it: 3 h, at 10 µM, stronger effect = higher value.
Assay [4] can be described thus: modulators of LAP4-GFP expression in yeast, primary screen, S. cerevisiae, multiplex flow cytometry (AID 1873;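 active = GFP signal, as percent of the solvent control, above the screen mean plus 3 SD, about 149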). The note with it: 3 h, at 10 µM, stronger effect = higher value.
Assay [5] can be described thus: modulators of AGP1-GFP expression in yeast TOR pathway, primary screen, cell-based, multiplex flow cytometry, S. cerevisiae (AID 1887;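 active = GFP signal above the screen-wide mean plus 3 SD, that is over about 124.5% of the solvent control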;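 also: AGP1-GFP fusion strain of S. cerevisiae within a five-strain barcoded multiplex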). Particulars: 3 h, at 10 µM, stronger effect = higher value.
Assay [6] is described as follows: inhibitors of CD8+ T cell-vesicle binding, pilot screen, LFA-1/ICAM-1 modulator project, MLPCN validation set, flow cytometry (AID 2523;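 active = response below a set limit, under 55% cells CD8-positive and vesicle-bound, and CD8 cells' 90th-percentile brightness under 279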;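 as to vesicle binding response: mean PE anti-B7-1 fluorescence of CD8+ cells relative to row control; 100% = QL9-loaded vesicles with DMSO vehicle in the same plate row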). The note with it: 2C mouse CD8+ T cells, at 7 µM, stronger effect = lower value; double positive events: measured here: CD8+/vesicle+ event percentage.
Assay [7] concerns the target Integrin beta-1 (Homo sapiens) + Integrin alpha-4 (Homo sapiens) (UniProt P13612+P05556). Nature of the assay: inhibition of HUTS-21 binding to VLA-4, pilot screen, VLA-4 allosteric modulator project, U937 cells, HUTS-21 mAb, flow cytometry, validation set (AID 2674).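 Also: antibody binding induced by the VLA-4 ligand LDV present at three times its Kd; 0% = LDV ligand with antibody and no compound and 100% = antibody without LDV.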 The note with it: HUTS-21 LIBS mAb binding, at 6.7 µM, stronger effect = higher value, binding induced by LDV ligand.

A short description of assay [8]: superoxide lowering in aged yeast cells, pilot screen, validation compound set (AID 2706;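 active = superoxide response below 65% of plate, a cut near 3 SD across the whole screen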;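 also: yeast exposed to compound for one week at 30 degrees C before staining; 100% = mean of all compound wells on the same plate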). Particulars: S. cerevisiae aging, superoxide DHE fluorescence; at 10 µM; stronger effect = lower value.
The target of assay [9] is Beta-adrenergic receptor kinase 1 (Homo sapiens) (UniProt P25098). The experiment in a line: GRK2 binders displacing RNA aptamer, biochemical, validation, human GRK2, bead flow cytometry (AID 488806;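 active = aptamer binding inhibition above 30%, about 3 SD of noise from non-fluorescent compounds; inactive = inhibition at or below 30%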). The note with it: bead-bound GRK2, FAM-aptamer displacement, at 10 µM, stronger effect = higher value.
In assay [10] the target is Beta-2 adrenergic receptor (Homo sapiens) (UniProt P07550). The experiment in a line: beta2AR agonists driving receptor internalization, pilot screen, cell-based, FAP fluorogen, flow cytometry, validation set (AID 504459;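 active = percent response above 42, roughly 3 SD of non-fluorescent test compounds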;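 also: agonist-driven loss of surface beta2AR via internalization measured by FAP dye flow cytometry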). The note with it: Am2.2-beta2AR cells, FAP surface receptor flow cytometry; at 10 µM; stronger effect = higher value.
Assay [11] concerns the target AP-2 complex subunit beta (Homo sapiens) (UniProt P63010). The experiment in a line: inhibitors of arrestin peptide binding to AP2, pilot screen, biochemical, validation set, GST-AP2 beads, flow cytometry (AID 504541;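 active = inhibition above 54%, about 3 SD of non-fluorescent compounds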;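 also: AP2 carries R879A mutation and is captured from E. coli lysate; bead-bound FITC arrestin peptide fluorescence measuring arrestin peptide binding to AP2; 0% = DMSO wells and 100% = excess unlabeled arrestin peptide control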). Particulars: FITC arrestin peptide, at 10 µM, stronger effect = higher value, AP2 beta2 appendage fragment, R879A mutant.
Assay [12] in a line: yeast V-ATPase proton transport modulators, S. cerevisiae, pHLuorin, HTS validation (AID 504600; in the data active = response above about 15%;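 also: plate controls were DMSO for no effect and reference compound for full effect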). The note with it: S. cerevisiae pHLuorin cytosolic pH, at 10 µM, stronger effect = higher value.
In assay [13] the test system is anti-desmoglein-3 scFv antibody binding to human DSG3. Nature of the assay: inhibitors of anti-DSG3 scFv binding to DSG3, pilot screen, biochemical, validation compound set, bead-based, flow cytometry (AID 588368;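 active = binding below the plate cutoff, the plate median minus 3 SD, with a reading above zero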;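 also: signal is the median channel fluorescence of bead-bound GFP antibody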). Particulars: Protein G beads, DSG3-Fc, scFv-GFP binding, at 10 µM, stronger effect = lower value.
Assay [14] in a line: inhibitors of fungal efflux pumps CDR1, CDR2, MDR1, pilot screen, validation compound set, multiplex, phenotypic (AID 588506;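 active = efflux inhibition above 0.42, the validation set average plus 4 SD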;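 also: Nile Red retained in cells so higher fluorescence means more efflux inhibition; 0 = negative control wells and 1 = enniatin B 25 µM full block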). The note with it: S. cerevisiae pump-expressing triplex, Nile Red efflux flow cytometry; at 10 µM; stronger effect = higher value; the pumps come from Candida albicans.
Assay [15] deals with ATP-binding cassette sub-family B member 6 (Homo sapiens) (UniProt Q9NP58). The experiment in a line: ABCB6 transporter inhibitors, pilot screen, K562-ABCB6 cells, flow cytometry, validation set (AID 588550;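 active = inhibition above the screen-wide mean plus 3 SD, about 51%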;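 also: 0% = DMSO wells and 100% = benzethonium chloride 70 µM positive control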). The note with it: K562-ABCB6 porphyrin accumulation, 1 h, at 10 µM, stronger effect = higher value.
Assay [16] in a line: promoters of myeloid differentiation in arrested cells, primary screen, cell-based, GFP/MAC1 double positive, flow cytometry, validation set (AID 588685;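 active = differentiation response of at least 50%, scaled between solvent and reference control, from cells with both markers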;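 also: compound exposure lasts four days before antibody staining and flow analysis; 0% = DMSO wells and 100% = 5 µM fulvestrant positive control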). Particulars: ER-HoxA9 marrow cells, stronger effect = higher value, normalized: vehicle 0, fulvestrant 100.

Sequence of Integrin beta-1 (Homo sapiens) + Integrin alpha-4 (Homo sapiens) (P05556 whole entry, looked up): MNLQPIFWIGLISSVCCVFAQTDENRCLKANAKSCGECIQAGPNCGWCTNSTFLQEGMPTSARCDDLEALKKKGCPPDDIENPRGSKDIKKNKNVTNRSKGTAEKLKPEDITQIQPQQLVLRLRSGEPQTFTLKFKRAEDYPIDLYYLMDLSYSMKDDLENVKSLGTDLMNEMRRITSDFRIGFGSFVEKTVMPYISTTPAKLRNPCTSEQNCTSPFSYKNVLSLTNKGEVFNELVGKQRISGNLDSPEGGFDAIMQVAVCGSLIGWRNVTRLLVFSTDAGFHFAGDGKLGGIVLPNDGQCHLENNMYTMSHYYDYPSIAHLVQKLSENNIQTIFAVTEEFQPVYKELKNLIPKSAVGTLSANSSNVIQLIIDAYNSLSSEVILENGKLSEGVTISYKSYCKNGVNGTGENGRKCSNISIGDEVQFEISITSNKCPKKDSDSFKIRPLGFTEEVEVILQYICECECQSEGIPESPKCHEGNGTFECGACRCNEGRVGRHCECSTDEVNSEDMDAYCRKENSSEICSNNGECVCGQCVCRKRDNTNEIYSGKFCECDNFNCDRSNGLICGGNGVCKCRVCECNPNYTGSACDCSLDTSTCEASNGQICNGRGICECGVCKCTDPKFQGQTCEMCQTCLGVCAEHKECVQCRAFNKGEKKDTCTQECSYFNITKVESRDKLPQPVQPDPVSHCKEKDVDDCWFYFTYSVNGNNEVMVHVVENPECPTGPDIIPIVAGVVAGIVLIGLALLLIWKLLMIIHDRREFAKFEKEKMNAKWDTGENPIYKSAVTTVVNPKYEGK
Sequence of Integrin beta-1 (Homo sapiens) + Integrin alpha-4 (Homo sapiens) (P13612 whole entry, looked up): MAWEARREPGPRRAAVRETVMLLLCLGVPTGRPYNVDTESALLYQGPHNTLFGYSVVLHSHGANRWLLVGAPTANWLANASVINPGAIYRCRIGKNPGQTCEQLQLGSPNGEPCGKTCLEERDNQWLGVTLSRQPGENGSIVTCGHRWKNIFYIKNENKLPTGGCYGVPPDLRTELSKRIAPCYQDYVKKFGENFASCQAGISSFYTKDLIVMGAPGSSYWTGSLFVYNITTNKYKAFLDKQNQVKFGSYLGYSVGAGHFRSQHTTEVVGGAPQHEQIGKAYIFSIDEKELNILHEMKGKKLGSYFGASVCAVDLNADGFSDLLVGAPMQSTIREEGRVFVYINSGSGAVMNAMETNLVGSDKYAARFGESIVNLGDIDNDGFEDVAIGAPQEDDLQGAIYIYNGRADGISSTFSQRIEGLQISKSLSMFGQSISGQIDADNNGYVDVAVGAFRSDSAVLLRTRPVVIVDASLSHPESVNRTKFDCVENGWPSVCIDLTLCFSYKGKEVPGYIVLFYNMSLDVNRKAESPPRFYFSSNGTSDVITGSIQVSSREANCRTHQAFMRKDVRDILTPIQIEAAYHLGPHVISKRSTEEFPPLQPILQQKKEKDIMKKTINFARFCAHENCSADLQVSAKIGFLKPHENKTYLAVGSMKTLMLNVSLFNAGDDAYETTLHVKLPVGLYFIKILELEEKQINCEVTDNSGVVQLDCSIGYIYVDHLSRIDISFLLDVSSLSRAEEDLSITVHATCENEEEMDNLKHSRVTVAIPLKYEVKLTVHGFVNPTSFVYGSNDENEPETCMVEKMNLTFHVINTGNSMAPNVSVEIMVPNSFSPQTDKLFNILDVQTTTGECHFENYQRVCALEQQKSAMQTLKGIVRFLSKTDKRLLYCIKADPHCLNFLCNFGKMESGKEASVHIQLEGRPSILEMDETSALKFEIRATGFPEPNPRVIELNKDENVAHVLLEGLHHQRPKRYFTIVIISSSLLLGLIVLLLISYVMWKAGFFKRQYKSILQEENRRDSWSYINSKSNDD
Sequence of Beta-2 adrenergic receptor (Homo sapiens) (P07550 whole entry, looked up): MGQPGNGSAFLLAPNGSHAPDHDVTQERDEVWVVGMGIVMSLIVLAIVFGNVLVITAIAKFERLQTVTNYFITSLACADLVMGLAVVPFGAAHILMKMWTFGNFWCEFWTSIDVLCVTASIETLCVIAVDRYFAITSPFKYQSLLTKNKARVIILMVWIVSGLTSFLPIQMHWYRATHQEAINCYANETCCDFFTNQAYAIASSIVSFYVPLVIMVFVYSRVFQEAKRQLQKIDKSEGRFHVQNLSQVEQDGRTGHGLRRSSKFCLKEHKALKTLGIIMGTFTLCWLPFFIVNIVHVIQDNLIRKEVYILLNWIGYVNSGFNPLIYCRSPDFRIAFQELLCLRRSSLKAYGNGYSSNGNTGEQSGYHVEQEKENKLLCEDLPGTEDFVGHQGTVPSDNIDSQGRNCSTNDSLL
Sequence of AP-2 complex subunit beta (Homo sapiens) (P63010 whole entry, looked up, the tested form may be a part, one chain of several): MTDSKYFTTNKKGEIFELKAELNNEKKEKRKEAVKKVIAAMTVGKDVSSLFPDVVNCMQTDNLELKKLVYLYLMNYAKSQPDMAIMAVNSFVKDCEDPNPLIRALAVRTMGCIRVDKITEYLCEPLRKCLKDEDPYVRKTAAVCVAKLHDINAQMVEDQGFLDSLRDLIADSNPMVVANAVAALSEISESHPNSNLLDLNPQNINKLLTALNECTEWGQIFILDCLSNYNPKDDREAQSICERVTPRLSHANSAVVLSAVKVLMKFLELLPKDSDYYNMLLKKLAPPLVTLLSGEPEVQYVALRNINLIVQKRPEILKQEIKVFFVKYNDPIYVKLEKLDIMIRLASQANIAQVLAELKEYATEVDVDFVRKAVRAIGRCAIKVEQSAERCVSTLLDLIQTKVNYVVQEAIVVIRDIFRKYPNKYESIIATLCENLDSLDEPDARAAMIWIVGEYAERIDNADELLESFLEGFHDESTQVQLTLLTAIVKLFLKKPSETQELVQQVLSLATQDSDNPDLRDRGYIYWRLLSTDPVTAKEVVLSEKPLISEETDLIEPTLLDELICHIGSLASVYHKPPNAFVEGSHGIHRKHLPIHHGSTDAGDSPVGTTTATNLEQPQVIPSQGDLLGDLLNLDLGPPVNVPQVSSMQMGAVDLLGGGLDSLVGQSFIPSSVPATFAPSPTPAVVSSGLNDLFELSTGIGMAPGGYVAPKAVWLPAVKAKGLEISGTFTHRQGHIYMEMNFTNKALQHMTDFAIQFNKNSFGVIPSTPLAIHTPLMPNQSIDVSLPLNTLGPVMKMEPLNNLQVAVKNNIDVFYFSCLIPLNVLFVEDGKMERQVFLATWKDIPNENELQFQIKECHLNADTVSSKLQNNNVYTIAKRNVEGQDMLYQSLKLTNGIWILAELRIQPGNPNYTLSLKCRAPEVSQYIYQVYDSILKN
Sequence of Beta-adrenergic receptor kinase 1 (Homo sapiens) (P25098 whole entry, looked up): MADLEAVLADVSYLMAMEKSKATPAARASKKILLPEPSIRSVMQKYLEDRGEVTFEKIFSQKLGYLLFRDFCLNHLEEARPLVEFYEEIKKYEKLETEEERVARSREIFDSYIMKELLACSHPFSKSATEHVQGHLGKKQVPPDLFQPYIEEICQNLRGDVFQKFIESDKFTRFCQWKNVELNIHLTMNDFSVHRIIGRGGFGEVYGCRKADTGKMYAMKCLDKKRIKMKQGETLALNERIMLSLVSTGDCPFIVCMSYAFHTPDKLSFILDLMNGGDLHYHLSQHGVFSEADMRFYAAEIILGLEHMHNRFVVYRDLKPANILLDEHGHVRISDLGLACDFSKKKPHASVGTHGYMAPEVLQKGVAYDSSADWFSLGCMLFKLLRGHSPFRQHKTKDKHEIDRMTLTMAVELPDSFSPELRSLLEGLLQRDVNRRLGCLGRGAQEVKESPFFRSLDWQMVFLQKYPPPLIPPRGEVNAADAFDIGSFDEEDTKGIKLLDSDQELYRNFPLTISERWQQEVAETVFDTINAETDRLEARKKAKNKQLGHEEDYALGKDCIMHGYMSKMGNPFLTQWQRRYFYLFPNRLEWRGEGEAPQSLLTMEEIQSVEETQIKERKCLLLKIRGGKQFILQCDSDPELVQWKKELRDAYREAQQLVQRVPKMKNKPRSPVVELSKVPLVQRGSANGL
Sequence of ATP-binding cassette sub-family B member 6 (Homo sapiens) (Q9NP58 whole entry, looked up): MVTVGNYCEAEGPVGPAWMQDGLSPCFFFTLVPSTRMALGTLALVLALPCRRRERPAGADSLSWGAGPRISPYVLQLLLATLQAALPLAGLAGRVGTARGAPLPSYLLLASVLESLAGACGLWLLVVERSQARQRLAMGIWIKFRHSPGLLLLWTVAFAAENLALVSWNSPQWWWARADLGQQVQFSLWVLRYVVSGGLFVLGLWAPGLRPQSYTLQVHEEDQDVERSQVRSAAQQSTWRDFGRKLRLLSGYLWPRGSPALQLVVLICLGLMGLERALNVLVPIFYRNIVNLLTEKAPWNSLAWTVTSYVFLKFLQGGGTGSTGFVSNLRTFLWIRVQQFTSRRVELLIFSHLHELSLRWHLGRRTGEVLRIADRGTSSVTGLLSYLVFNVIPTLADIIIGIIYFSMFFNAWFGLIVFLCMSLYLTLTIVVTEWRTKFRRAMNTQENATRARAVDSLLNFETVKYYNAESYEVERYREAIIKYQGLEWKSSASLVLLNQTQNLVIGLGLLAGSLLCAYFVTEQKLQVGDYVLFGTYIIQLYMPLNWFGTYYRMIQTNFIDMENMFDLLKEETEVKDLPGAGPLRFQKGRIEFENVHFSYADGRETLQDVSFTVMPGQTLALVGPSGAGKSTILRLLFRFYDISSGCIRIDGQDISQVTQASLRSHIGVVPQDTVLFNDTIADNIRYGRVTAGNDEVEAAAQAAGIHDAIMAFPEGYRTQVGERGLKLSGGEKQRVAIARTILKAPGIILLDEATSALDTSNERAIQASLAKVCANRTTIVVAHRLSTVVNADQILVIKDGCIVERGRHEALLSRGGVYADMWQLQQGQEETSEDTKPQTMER

As a reminder, the inhibition is the relative decrease from the control value, in per cent. For the compound `CCN(CCCCOC(=O)c1ccc(OC)c(OC)c1)C(C)Cc1ccc(OC)cc1` (stereo not drawn), the percent of DMSO control GFP in [1] was 102% (inactive). Besides, the GFP response vs DMSO in assay [2] is 99.6% (inactive); in assay [4] it was 104% (inactive). Also, the percent response of DMSO control in [3] was 102% (inactive). In addition, the GFP response, % of DMSO in assay [5] was 117% (inactive). The compound also displayed a double positive events in assay [6] of 62.7%. Moreover, the vesicle binding response in assay [6] was 194% (inactive). In addition, the inhibition in [7] is 22.7% (inactive); in assay [11] it was 3.32% (inactive); in assay [15], 6% (inactive). Also, the superoxide response (% of plate) in [8] is 103% (inactive). For the same compound, the aptamer binding inhibition in [9] was 4% (inactive). Besides, the response in assay [10] is -26.8% (inactive); in assay [12], 0.12% (inactive). Besides, in [13], the binding (% of control) was 103% (inactive). Also, in [14], the efflux inhibition (fraction of control) is -0.09 (inactive). The differentiation response in assay [16] was -5.97% (inactive).

Consider `O=C(Nc1ccc(N2CCOCC2)cc1)c1ccc(-c2ccccc2[N+](=O)[O-])o1`, for which the percent of DMSO control GFP in [1] was 102% (inactive). For the same compound, the GFP response vs DMSO is 102% (inactive) in [2] and 96.5% (inactive) in assay [4]. In addition, in assay [3], the percent response of DMSO control is 106% (inactive). In addition, the GFP response, % of DMSO in [5] was 98.8% (inactive). The same compound registered a double positive events in assay [6] of 68.5%. Also, the vesicle binding response in [6] was 132% (inactive). For the same compound, the figures for the inhibition in assay [7], in assay [11] and in [15] were 3.98% (inactive), -4.06% (inactive) and 6% (inactive), respectively. In addition, the superoxide response (% of plate) in assay [8] was 99.9% (inactive). The aptamer binding inhibition in assay [9] was 5% (inactive). The response in assay [10] is 8.71% (inactive); in [12], 1.65% (inactive). The binding (% of control) in assay [13] was 97.9% (inactive). The efflux inhibition (fraction of control) in assay [14] is 0.07 (inactive). Also, the differentiation response in assay [16] was -1.88% (inactive).

Turning to `Cc1cc(=O)[nH]c(=S)[nH]1`, in assay [1], the percent of DMSO control GFP was 97% (inactive). The results for the GFP response vs DMSO in assay [2] and in assay [4] were 109% (inactive) and 79.2% (inactive), respectively. For the same compound, the percent response of DMSO control in assay [3] was 106% (inactive). Further, in assay [5], the GFP response, % of DMSO is 96.6% (inactive). Further, the double positive events in assay [6] was determined as 64.4%. In addition, the vesicle binding response in assay [6] is 223% (inactive). The inhibition in assay [7] was 12.3% (inactive); in assay [11] it was -0.05% (inactive); in [15], 12% (inactive). Further, in assay [8], the superoxide response (% of plate) was 113% (inactive). Further, the aptamer binding inhibition in assay [9] was -9% (inactive). In addition, the response in assay [10] was -11.1% (inactive); in [12], 0.42% (inactive). Also, the binding (% of control) in assay [13] was 104% (inactive). Further, in assay [14], the efflux inhibition (fraction of control) is 0.12 (inactive). Besides, the differentiation response in assay [16] is 0.82% (inactive).

As for `CC(C)(C)OC(=O)N1CC(O)CC1C(=O)OCC(=O)c1ccc(Cl)cc1` (stereo not drawn), the percent of DMSO control GFP in assay [1] was 105% (inactive). The figures for the GFP response vs DMSO in assay [2] and in [4] were 98.3% (inactive) and 90.7% (inactive), respectively. Besides, the percent response of DMSO control in [3] was 113% (inactive). Moreover, in assay [5], the GFP response, % of DMSO is 105% (inactive). Besides, in assay [6], the double positive events amounted to 61.3%. Also, the vesicle binding response in [6] was 222% (inactive). The inhibition in assay [7] was 2.66% (inactive); in assay [11] it was -13.3% (inactive); in assay [15] it was -6% (inactive). Further, in assay [8], the superoxide response (% of plate) is 105% (inactive). In addition, in assay [9], the aptamer binding inhibition is 0% (inactive). For the same compound, the response in assay [10] was -16.2% (inactive); in assay [12] it was 2.73% (inactive). Moreover, the binding (% of control) in assay [13] was 98.2% (inactive). For the same compound, in [14], the efflux inhibition (fraction of control) is 0.14 (inactive). In addition, the differentiation response in assay [16] is 8.06% (inactive).
